PI5P4K alpha inh: qHTS for Inhibitors of phosphatidylinositol 5-phosphate 4-kinase (PI5P4K); PI5P4Kalpha enzyme, ADP-Glo luminescence, 60 min; hits give low values; AID 652105, 2013; max response, %; hit rate 1.2% among 330,000; active means max response of -50% or lower; inconclusive means between -30% and -50%; inactive means -30% or higher; further: value at the top dose of about 77 µM; on the % scale 0 is the no-effect control and ±100 the full control effect
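Luminescence from ADP-Glo served as readout of PI5P4Kalpha activity in a qHTS format. Reaction: enzyme, substrate, compound, ATP at 5 microM final, 60 min at RT.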
BAZ2B inh: qHTS Assay for Inhibitors of BAZ2B; Potency, µM (series often up to 114 µM), for the others: at the highest dose activity change, negative = inhibition, hits mostly inhibitors; AID 504333, 2011; AlphaScreen BAZ2B-H3K14Ac peptide displacement; hit rate 4.4% among 360,000; further: potency means the concentration at half of the fitted maximal effect; on the % scale 0 is the no-effect control and ±100 the full control effect; nearly all actives have a fitted effect of over 60% in size
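Inhibition is scored as reduced AlphaScreen emission. The BAZ2B/b-H3(5-23)K14Ac complex (50 nM each) in PBS pH 7.4, 0.01% Tween-20 meets compound (up to 110 uM) for 30 min at RT before bead addition.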
G9a inh: qHTS Assay for Inhibitors of Histone Lysine Methyltransferase G9a; Histone-lysine N-methyltransferase EHMT2 (Homo sapiens), Q96KQ7; G9a H3K9 monomethylation, AlphaScreen, 2 h; Potency, µM (top dose mostly 102 µM), for the others: at the top dose activity, negative = inhibition, actives largely listed as inhibitors; hit rate 8.8% among 350,000; AID 504332, 2011; further: potency means the concentration at half of the fitted maximal effect; on the % scale 0 is the no-effect control and ±100 the full control effect; nearly all actives have a fitted effect of over 75% in size
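AlphaScreen detection with an anti-monomethyl H3K9 antibody quantified product after a 2 h room-temperature reaction containing 500 nM biotinylated H3K9 peptide, 20 µM SAM and 20 nM enzyme, which had been preincubated 15 min with compound.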
PLK1 PBD block: qHTS for Inhibitors of PLK1-PDB (polo-like kinase 1 - polo-box domain): Primary Screen; Serine/threonine-protein kinase PLK1 (Homo sapiens), P53350; Plk1 PBD binding of FITC phosphopeptide, fluorescence polarization; Potency, µM, inactives show max response, negative = inhibition, hits mostly inhibitors; hit rate 2.8% among 360,000; further: potency means the concentration at half of the fitted maximal effect; series mostly up to about 57 µM; on the % scale 0 is the no-effect control and ±100 the full control effect; nearly all actives have a fitted effect of over 65% in size
JMJD2A Tudor: qHTS Assay for Inhibitors of JMJD2A-Tudor Domain; Lysine-specific demethylase 4A (Homo sapiens), O75164; AID 504339, 2011; hit rate 4.4% among 390,000; AlphaScreen JMJD2A-Tudor / H3K4me3 peptide binding; Potency, µM (highest dose often 114 µM), without a hit: at the highest dose activity change, negative = inhibition, usual class: inhibitors; further: potency means the concentration at half of the fitted maximal effect; on the % scale 0 is the no-effect control and ±100 the full control effect; nearly all actives have a fitted effect of over 50% in size
HP1b chromo inh: HTS for Inhibitors of HP1-beta Chromodomain Interactions with Methylated Histone Tails; Chromobox protein homolog 1 (Homo sapiens), P83916; AlphaScreen HP1-beta / biotin-H3K9me3 peptide binding; Potency, µM (titrated, usually from 114 µM), inactives show top-dose activity change, negative = inhibition, actives largely listed as inhibitors; hit rate 0.56% among 390,000; further: potency means the concentration at half of the fitted maximal effect; nearly all actives have a fitted effect of over 70% in size
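Compound inhibition of the preformed complex between 50 nM HP1-beta and 50 nM biotinylated H3K9me3 peptide was read by AlphaScreen. Buffer was PBS pH 7.4 with 0.01% Tween-20. Incubations ran 30 min at room temperature, with 10 ug/mL donor/acceptor beads.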
* = called active by the depositor; u = inconclusive; x = no result shown; [ ] = remark or other dose. Sampled rows, rich in hits. Any-hit rate of the full collection: about 12%. Unless noted, the call rests on the fitted dose curve; in most records, active means well fitted curve in the direction sought with a large enough effect; inconclusive means small, poorly fitted or top-dose-only effect, or another doubt; inactive means no such curve, though single readings can be large; an effect the other way counts as inactive or inconclusive.

SMILES	PI5P4K alpha inh	BAZ2B inh	G9a inh	PLK1 PBD block	JMJD2A Tudor	HP1b chromo inh
CSc1ccc(/C=N/NC(=O)C[n+]2ccccc2)cc1	-6.9	-0.7%	22.9%	-11.0%	-11.7%	34.5%
CCn1cc(C(=O)O)c(=O)c2cnc(N3CCN(C(=S)NC(=O)c4ccc(Br)cc4)CC3)nc21	-3.9	0.6%	x	u	56.2µM*	27.4%
C[C@@H]1CN([C@@H](C)CO)C(=O)c2cc(Br)cnc2O[C@H]1CN(C)S(=O)(=O)c1cccs1	2.4	x	x	4.7%	x	x
Fc1ccccc1/C=N/Nc1nn[nH]n1	-10.7	u	20µM*	1.0%	79.4µM*	29.3%
COc1cccc(/C=N/Nc2nnc3c(n2)[nH]c2ccccc23)c1OC	7.8	-6.7%	x	-9.4%	-8.4%	40.1%
Cc1ccccc1NC(=S)Nc1ccc2[nH]c(=O)[nH]c2c1	-4.0	-9.7%	50.1µM*	u	-16.2%	-4.3%
O=C1N/C(=N/c2ccccn2)SC1Cc1ccccc1 (stereo not drawn)	x	-3.8%	-37.2%	2.2%	5.5%	19.9%
COc1ccccc1NS(=O)(=O)c1cc(NC(=O)CCC2CCCC2)ccc1N1CCOCC1	1.5	u	1.41µM*	-7.8%	-14.8%	36.2%
Cc1ccc(CN2CCC(NC(=O)c3ccccc3)CC2)cc1	-5.8	-4.8%	6.9%[0.501 µM]	29.9µM*	-21.2%	14.8%
CC(C)(C)NC(=O)C(c1ccco1)N(C(=O)c1csnn1)c1ccccc1 (stereo not drawn)	x	-16.0%	0.1%[12.7 µM]	-2.0%	-7.5%	11.0%
CCN1CCN(C(=O)/C(=C/c2ccco2)NC(=O)c2ccccc2)CC1	-6.1	0.8%	u	-15.1%	10.9%	20.8%
C=Cc1cc2c(cc1O)CCC1C2CCC2(C)C(O)CCC12 (stereo not drawn)	-11.7	x	x	0.8%	-26.4%	3.7%
COc1cccc(C(=O)Nc2cccc(-c3cn4c(C)csc4n3)c2)c1OC	x	u	-2.9%[59 µM]	x	u	0.0%[57 µM]
Cc1ccccc1NC(=O)c1c(NC(=O)C(F)(F)F)sc2c1CCCCC2	x	-14.1%	8.91µM*	x	-20.9%	12.5%
COc1ccc(N(Cc2cccs2)C(=O)c2ccc(OCC(C)C)cc2)cc1	x	11.6%	25.5%[59 µM]	x	32.5%	69.5%
N#Cc1c(N)oc(-c2ccccc2)c1-c1ccccc1	-10.5	-23.4%	u	-9.2%	-12.6%	40.4%
COc1ccc(CCNC(=O)c2cnc3sc(N4CCCCCC4)nn3c2=O)cc1	x	2.7%	0.5%[59 µM]	x	-2.5%	32.9%
O=C(Cn1c(=O)c2sccc2n(CC(=O)Nc2ccc(Cl)cc2Cl)c1=O)NCCc1ccccc1	x	0.2%	26.7%[59 µM]	x	-12.3%	22.7%
CCCCOC(=O)CSC1=C(C#N)C(c2ccccc2OCC)C(C#N)C(=O)N1 (stereo not drawn)	x	50.1µM*	29.1%[0.501 µM]	-14.4%	-35.8%	-3.4%
CC(C)(C)c1ccc(C2CC2C(=O)N/N=C\c2ccc[nH]2)cc1 (stereo not drawn)	7.5	u	39.8µM*	-0.9%	56.2µM*	u
Cc1ccc(SCC(=O)NC2CCS(=O)(=O)C2)cc1C (stereo not drawn)	9.3	-5.1%	-9.8%[12.7 µM]	-14.7%	2.8%	22.3%
COc1ccc2nc(NC(=O)Nc3cccc4ccccc34)sc2c1	0.4	-12.7%	-8.0%	-17.7%	-25.2%	74.7%
CCOc1cc(CNc2ccc(N3CCOCC3)cc2)cc(Br)c1OCC	-6.6	17.8µM*	25.1µM*	-7.0%	20µM*	44.7µM*
Cc1ccc(NC(=O)CN2C(=O)N/C(=C/c3cccn3-c3ccc(C(=O)O)cc3)C2=O)cc1	-87.1*	3.98µM*	8.91µM*	10.6µM*	3.16µM*	2.82µM*
O=C1c2ccccc2C(c2nnnn2Cc2ccccc2)N1Cc1cccs1 (stereo not drawn)	-1.6	x	x	-7.4%	x	x
SMILES	PI5P4K alpha inh	BAZ2B inh	G9a inh	PLK1 PBD block	JMJD2A Tudor	HP1b chromo inh
Clc1ccc(NC2(c3nnnn3C3CCCCC3)CCCCC2)cc1	-12.3	-2.3%	5.5%	26.7µM*	u	u
CC(CNC(=O)CC[C@H]1O[C@@H](n2cnc3c(NC(=O)c4ccccc4)ncnc32)[C@H](O)[C@@H]1O)c1ccccc1 (stereo partly drawn)	-5.0	x	x	-13.0%	x	x
COc1ccc(NC(=O)C2C3C=CC4(CN(Cc5cccnc5)C(=O)C24)O3)c(OC)c1 (stereo not drawn)	1.2	50.1µM*	-7.3%	-15.1%	-2.9%	66.2%
CCN(CC)S(=O)(=O)c1ccc(C)c(NC(=S)NC2CCCCC2)c1	6.2	-20.1%	-31.4%	-18.7%	-18.6%	25.4%
CCOc1ccc(NC(=O)CN2C(C(=O)OC)=C(c3ccccc3)c3cc(Cl)ccc3S2(=O)=O)cc1	x	-3.9%	-8.7%[59 µM]	x	-6.5%	17.2%
Cc1nc2c(C)cccn2c1/C(O)=C1\C(=O)C(=O)N(CCN(C)C)C1c1ccco1 (stereo not drawn)	2.4	-0.2%	-45.3%	-5.4%	22.4µM*	17.4%
C[C@H]1CN([C@@H](C)CO)S(=O)(=O)c2ccc(Br)cc2O[C@@H]1CN(C)C(=O)Cc1cccnc1	7.6	x	x	3.4%	x	x
N=C(N)SCc1ccccn1	u	35.5µM*	u	-13.5%	22.4µM*	-4.4%
CC1CCc2c(nc3ncnn3c2NCCN(C)C)C1 (stereo not drawn)	3.1	-25.5%	3.98µM*	u	56.2µM*	12.1%
CCCCC(=O)NC(c1ccco1)c1c(O)ccc2ccccc12 (stereo not drawn)	0.6	-38.1%	-25.0%[12.7 µM]	-6.3%	-35.3%	-7.3%
Cc1cccc(C)c1Nc1nnc(SC/C(O)=C(\C#N)c2nc3ccccc3[nH]2)s1	-67.9*	-1.7%	14.1µM*	-18.6%	-26.2%	1.6%
O=C(O)c1c[nH]n2c(=S)ncnc12	-23.5	x	x	8.2%	x	x
O=[N+]([O-])c1cccc(-c2nnc3cccc(Cl)n23)c1	7.0	10.0%	-41.5%	-10.0%	-22.0%	53.8%
CCOC(=O)c1ccc(Nc2c(-c3ccc(N(C)C)cc3)nc3nc[nH]n23)cc1	x	u	15.8µM*	x	-33.7%	-15.5%
COc1ccc(NC(=O)N2CCC(c3nc4ccccc4[nH]3)CC2)cc1	0.8	2.5%	39.8µM*	-9.3%	0.7%	46.4%

High-throughput results from PubChem BioAssay.
